# The campaign covered roughly 63,000 compounds. About 1,100 (1.7%) were called active. Only a selection was taken, and actives are over-represented in it overall. Measured potencies and affinities stand elsewhere. Unmarked numbers belong to inactive results.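 The calls were made as follows: active = compounds whose percent cytotoxicity in the single-dose primary screen, scaled between solvent and toxic-drug controls, exceeds 50; inactive = the rest.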
# Test: cytotoxicity in KRAS-transformed pancreatic duct cells, primary screen, cell-based, fluorescence, HTS (AID 431);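 also: 0% = DMSO solvent wells and 100% = doxorubicin-treated wells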
# Details: HPDE-C7K KRASV12 cells, Alamar Blue viability, 48 h; at 10 µM; stronger effect = higher value
row,SMILES,cytotoxicity
1,CCOC(=O)CN(Cc1ccccc1)S(=O)(=O)c1ccc(NC(C)=O)cc1,8.6%
2,COc1ccc(NS(=O)(=O)c2ccc3oc4ccccc4c3c2)cn1,35.2%
3,Cc1ccc(C(CC(=O)N2CCCC2)c2ccccc2)c(O)c1C (stereo not drawn),-9.2%
4,O=C(c1ccco1)[C@@H]1[C@@H]2C(=O)N(c3ccc(F)cc3)C(=O)[C@@H]2C2c3ccccc3C=CN21 (stereo partly drawn),6.6%
5,CC(C)OC(=O)CSc1nnc(-c2cnccn2)n1C,-7.5%
6,CCOc1ccc(NS(=O)(=O)c2cc(Cl)ccc2OC)cc1,-5.4%
7,COc1ccc(-c2nc(CS(=O)CC(=O)NCC3CCCO3)c(C)o2)cc1 (stereo not drawn),-1.7%
8,COc1ccc(N/C=C(\C#N)c2nc3ccccc3n2C)c(OC)c1,44.3%
9,N#Cc1nc(-c2cccs2)oc1NCc1ccccc1,3.2%
10,CC1(C)CC(=O)C2=C(C1)Nc1ccccc1NC2c1ccccn1 (stereo not drawn),-20%
11,CCCCn1nnnc1NCc1cccc(OC)c1OC,12.8%
12,Cc1cccc(N(C)S(=O)(=O)c2cccc3nsnc23)c1,14.4%
13,Cc1csc2nc3ccccc3c(=O)n12,2.6%
14,O=C(Nc1ccc(S(=O)(=O)N2CCOCC2)cc1)c1ccc(Br)o1,-9.2%
15,O=C(c1cccs1)N1CCOCC1,-26.6%
16,c1ccc(-c2nc3ccccc3nc2-c2ccccn2)nc1,13.9%
17,CCOC(=O)c1ccc(N2C(=O)C(C)=C(C)C2=O)cc1,35.6%
18,COc1cc(NCCCC(C)N)c2ncccc2c1 (stereo not drawn),4.4%
19,Cc1ccc(C(c2nnnn2C(C)(C)C)N(Cc2ccco2)Cc2cccs2)cc1 (stereo not drawn),1.5%
20,CCOC(=O)c1[nH]c(C)c(/C(O)=C2\C(=O)C(=O)N(CCCn3ccnc3)C2c2ccncc2)c1C (stereo not drawn),11.3%
21,Clc1ccccc1CN(Cc1ccccc1)c1ncnc2nc[nH]c12,115% (active)
22,Cc1c(C(=O)N2CCOCC2)[nH]c2c1C(=O)CC(c1ccccc1Cl)C2 (stereo not drawn),55.9% (active)
23,CCOC(=O)C1=C(N)n2c(s/c(=C\c3cccnc3)c2=O)=C(C(=O)OCC)C1c1cccnc1 (stereo not drawn),-18.8%
24,N#Cc1nc(-c2ccc(F)cc2)oc1NCc1ccccc1,-1.5%

row,SMILES,cytotoxicity
1,CCc1nnc(NC(=O)CSc2nc(C)c3c(c2C#N)CCCC3)s1,75.3% (active)
2,Cc1ccc(CNc2ncc(-c3ccc4c(c3)OCO4)n2C)cc1,-5.9%
3,O=C(COc1ncnc2ccc(Br)cc12)Nc1ccc(N2CCOCC2)cc1,-7.7%
4,O=C(NCc1ccc2c(c1)OCO2)c1cc2n(n1)C(C(F)(F)F)CC(c1ccc3c(c1)OCO3)N2 (stereo not drawn),21.6%
5,COC(=O)C1=C(C)n2nnnc2NC1c1cc2ccccc2o1 (stereo not drawn),4.4%
6,COC(=O)Cc1cc(=O)n(-c2ccccc2)[nH]1,-4.1%
7,Oc1ccc(Nc2nc(N3CCCC3)c3ccccc3n2)cc1,94.4% (active)
8,Nc1c(C(=O)NC2CCCC2)c2nc3ccccc3nc2n1N,10.7%
9,COc1ccc(Nc2nc(OC)nc(N3CCN(c4ccc(OC)cc4)CC3)n2)cc1,8.4%
10,N=c1n(Cc2ccccc2)c2ccccc2n1CC(O)COc1ccccc1 (stereo not drawn),53% (active)
11,CC(=O)NC1(C(F)(F)F)C(=O)Nc2c1c(=O)[nH]c(=O)n2Cc1ccco1 (stereo not drawn),-16.1%
12,CCCN(CCC)S(=O)(=O)c1ccc(C(=O)Nc2nnc(-c3cc(OC)cc(OC)c3)o2)cc1,52.7% (active)
13,CC1CC(C)CN(C(=O)Cn2c(=O)n(CCCCC(=O)NC3CCCC3)c(=O)c3ccccc32)C1 (stereo not drawn),-3.9%
14,Oc1ccc2c(c1)oc1cc(O)ccc12,57% (active)
15,CCC(C)C(NC(=O)c1ccccc1NC(=O)c1ccco1)C(=O)O (stereo not drawn),1.4%
16,C=Cn1c(N2CCOCC2)nc2c1c(=O)[nH]c(=O)n2C,-2.9%
17,COCCn1c(=N)c(C(=O)NCCc2ccccc2)cc2c(=O)n3cccc(C)c3nc21,-1.7%
18,Cn1nccc1C(=O)OCC(=O)Nc1nc(-c2ccccc2)cs1,-24.7%
19,CCCCOc1ccccc1-c1cc(C(=O)O)[nH]n1,-9.2%
20,COc1ccc(CCNC(=O)COc2ccc(S(=O)(=O)N3CCOCC3)cc2)cc1,8.2%
21,CCOC(=O)c1[nH]c(C)c(/C=N/O)c1C,0.1%
22,CCOc1ccc(NC(=O)Nc2ccc3nccnc3c2)cc1,8.3%
23,Cc1ccccc1OCCCC(=O)Nc1ccc(N2CCOCC2)cc1,1.2%
24,Cc1ccc(NC(=O)CSc2nnc(-c3ccco3)c(-c3ccco3)n2)cc1,90.7% (active)

# Source: PubChem BioAssay AID431 (Sanford-Burnham Center for Chemical Genomics, 2006)
